Data: PubChem BioAssay (EPA / NIEHS)
Inconclusive results are not listed. Calls of active or inactive are those of the source. Rule for the calls: active = hit-call score of the fitted dose curve at least 0.9, where 1 is the maximum; inconclusive = response in the unintended direction; inactive = score below 0.9.

Key:
[1] = VALA_TUBHUV_Agonist_CellCount: Viability Assessment in the VALA Sciences human Umbilical Vein Endothelial Tubule Formation (TUBHUV) Agonism Assay (AID 2284309)
Procedure: VALA_TUBHUV_Agonist is a cell-based, multiplexed assay that uses human umbilical vein endothelial cells (HUVEC). Measurements were taken 72 hours after chemical dosing in a 96-well plate.VALA_TUBHUV_Agonist_CellCount is the one of two assay components measured from the VALA_TUBHUV_Agonist assay. It is designed to make measurements of viability, a form of viability reporter, as detected with fluorescence intensity signals by HCS Fluorescent Imaging technology. Data from the assay component VALA_TUBHUV_Agonist_CellCount was analyzed at the endpoint, VALA_TUBHUV_Agonist_CellCount, in the positive analysis fitting direction relative to DMSO as the negative control and baseline of activity. Using a type of viability reporter, loss-of-signal activity can be used to understand viability. To generalize the intended target to other relatable targets, this assay endpoint is annotated to the cell cycle intended target family, where the subfamily is cell count.
This HUVEC-HDF assay was designed to detect chemical suppression of tubulogenesis, i.e. antagonism. To measure tubulogenesis antagonism, HUVEC cells were co-cultured with HDF cells at a 1:3 ratio for 3-days in 10 ng/ml VEGF (i.e., favorable conditions with growth factors), then changed to assay medium containing 10 ng/ml VEGF and ToxCast compounds for an additional 3-day period. […]

[2] = VALA_TUBHUV_Antagonist_CellCount: Viability Assessment in the VALA Sciences human Umbilical Vein Endothelial Tubule Formation (TUBHUV) Antagonism Assay (AID 2284310)
Summary of the method: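 HUVEC co-cultured with HDF (1:3) 3 days in 10 ng/ml VEGF, then 3 days with compounds in VEGF medium. Fixed, nuclear stain and CD31 immunofluorescence, imaged; cell counts fitted versus 0.1% DMSO, loss of signal read as lower viability.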

[3] = VALA_MIGHUV2_Bcatenin: VALA Sciences human Umbilical Vein Endothelial Cell Migration (MIGHUV) Assay, Nuclear Translocation of beta-Catenin after Recovery (AID 2284315)
Summary of the method: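 HUVEC (4000 cells/well) scratch-wounded, dosed within 30 min over 6 concentrations in triplicate, recovered 24 h. After fixation, Hoechst and anti-beta-catenin immunofluorescence imaged for nuclear CTNB. Gain of signal versus 0.1% DMSO.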

[4] = VALA_MIGHUV2_WoundArea: VALA Sciences human Umbilical Vein Endothelial Cell Migration (MIGHUV) Assay, Area of Scratch Wound after Recovery (AID 2284316)
Summary of the method: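 HUVEC seeded at 9000 cells/well, scratched after 24 h; test chemical added within 30 min, 6-point concentration response in triplicate (0.1% DMSO vehicle). After 24 h wound recovery, cells fixed and Hoechst-stained nuclei in wound area imaged; Cytochalasin D reference control.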

Measured: outcome

Cc1ccc(N)cc1N
inactive: all assays above
